Bioassay records (PubChem)
Only some compounds are listed: those with a hit (about 3.5% of all), similar ones and a draw of the others.
MITF primary – blocks human microphthalmia-associated transcription factor | O75030 | AlphaScreen MITF homodimerization, bead proximity signal | inhibition, % at 2.6 µM | 650,000 tested, 0.91% active; in the data active = inhibition above about 50%;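 note: 0% = vehicle wells with protein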
TEAD-YAP block – TEAD-YAP interaction inhibition | inhibition, % at 9.12 µM | 640,000 tested, 1.4% active | HEK-TIYL cells, TEAD-Gal4/YAP UAS-luciferase luminescence; in the data active = inhibition above about 32%;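 note: 0% = median of test compound wells and 100% = reference inhibitor wells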
GPR151 activ – activators of human GPR151; Q8TDV0; PathHunter beta-arrestin GPR151 cells, luminescence; activation, % at 11.2 µM; 650,000 tested, 1% active; in the data active = activation above about 4.9%;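 note: 0% = median of compound wells and 100% = cells with positive control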
FBW7 act – activators of human E3 ligase FBW7. AlphaScreen FBW7–phospho-cyclin E peptide binding, activator screen. normalized activity (activation), % at 26.1 µM. 650,000 tested, 0.13% active. AID 1259310; in the data active = normalized activity above about 1.9%;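 note: purified mutant Fbw7 with reduced substrate affinity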
GPR151 confirm – human GPR151 activation, confirmation screen; shares compounds with GPR151 activ; GPR151 PathHunter beta-arrestin cells, luminescence, 90 min; % of EA-reagent control over plate median; activation, % at 11.2 µM; 6,700 tested, under 10 active; AID 1508609;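 active = mean percent activation across replicates above the confirmation screen cutoff of 4.91%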
GPR119 counter – activates human GPR119 in a GPR151 counter-screen | shares compounds with GPR151 activ | GPR119 PathHunter beta-arrestin cells, luminescence, 90 min; 0 = compound-well median, 100 = enzyme-acceptor control | activation, % at 11.2 µM | 6,700 tested, 0.3% active | AID 1508611;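 active = mean percent activation in the counterscreen above 29.09%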;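 note: counterscreen on off-target GPR119 to flag nonselective hits from the GPR151 activator screen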
Target sequence (Q8TDV5 whole entry, looked up): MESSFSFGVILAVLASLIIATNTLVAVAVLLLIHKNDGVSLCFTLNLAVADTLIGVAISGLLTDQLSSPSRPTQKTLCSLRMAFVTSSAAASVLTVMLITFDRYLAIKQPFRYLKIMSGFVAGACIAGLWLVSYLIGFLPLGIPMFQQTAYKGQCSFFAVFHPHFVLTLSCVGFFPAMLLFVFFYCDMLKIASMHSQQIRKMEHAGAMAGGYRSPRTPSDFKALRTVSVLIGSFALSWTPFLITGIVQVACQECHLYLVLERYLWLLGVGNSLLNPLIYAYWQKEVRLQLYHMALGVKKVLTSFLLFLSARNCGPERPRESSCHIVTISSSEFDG
An asterisk follows results filed as active; . = not tested or not shown.

SMILES	MITF primary	TEAD-YAP block	GPR151 activ	FBW7 act	GPR151 confirm	GPR119 counter
Cc1ccc(C2C3=C(CC(C)(C)CC3=O)Nc3c2c(=O)n(C)c(=O)n3C)cc1 (stereo not drawn)	-3.6	0.8	7.5*	-0.5	-0.1	-5.5
CCc1ccc(C2C(C#N)=C(N)Oc3n[nH]c(COC)c32)cc1 (stereo not drawn)	-1.5	-9.6	-0.6	0.0	.	.
CCCN1C(=O)C(O)(CC(=O)c2ccccc2O)c2ccccc21 (stereo not drawn)	-0.5	6.2	10.8*	-0.1	0.2	0.2
Cc1ccc(C(=O)Nc2cc(C(N)=O)cc(C(N)=O)c2)cc1S(=O)(=O)N1CCCCC1	10.6	-2.2	6.4*	0.0	0.0	3.5
CCCCNC(=O)/C(=C\c1cccc([N+](=O)[O-])c1)NC(=O)c1ccc(C)cc1	-2.2	-12.0	-0.3	-0.1	.	.
COc1ccc(NC(=O)c2sc3nc4cc(C)ccc4cc3c2N)cc1OC	10.7	1.2	0.0	0.3	.	.
C=CCn1cc(/C=c2\sc3n(c2=O)C(c2ccc(OC)cc2)C(C(=O)OCC)=C(C)N=3)c2ccccc21 (stereo not drawn)	-8.4	-2.0	5.0*	0.0	-0.9	-18.1
CCOc1ccc(Nc2nc(NCc3ccco3)c3ccccc3n2)cc1	-3.1	49.0*	5.1*	-0.2	-0.2	11.4
CCS(=O)(=O)N1CCN=C1SCc1cccc([N+](=O)[O-])c1	34.4	5.6	0.4	0.0	.	.
C=CCc1ccc(OCCn2cc(/C=C3/C(=N)N4N=C(C)SC4=NC3=O)c3ccccc32)c(OC)c1	3.2	-6.5	0.0	-0.6	.	.
O=c1c2c(nc3n1CC(O)CS3)-c1ccccc1CC21CCCC1 (stereo not drawn)	5.8	2.6	-1.1	0.1	.	.
CCOC(=O)c1sc(NC(=O)c2ccccc2I)cc1C	-2.8	-24.1	-1.9	0.1	.	.
CCOC(=O)C1=C(C)NC2=C(C(=O)C(C(=O)OCC)C(c3ccccc3OC)C2)C1c1ccc(OCc2ccccc2)c(OC)c1 (stereo not drawn)	5.0	0.1	8.7*	0.2	-0.2	-3.9
Oc1ccc(-c2cn3c(n2)SCC3)cc1	8.5	2.6	3.3	0.3	.	.
Cn1ccnc1C1(O)CCN(C(=O)c2cc(F)cc(F)c2)CC1	-6.4	-3.1	0.2	-0.1	.	.
Cc1cnc(C)c(NC2CCCCNC2=O)n1 (stereo not drawn)	6.4	11.5	8.0*	-0.1	2.0	0.4
COC(=O)c1cc(NS(=O)(=O)c2ccc3ccccc3c2)ccc1Cl	0.6	3.0	5.0*	0.3	0.4	4.3
CC(C)n1cnc2c(NCc3cccc(C(F)(F)F)c3)nc(Cl)nc21	4.4	0.3	-0.5	0.2	.	.
Cc1cccc(NC(=O)CCc2ccccc2)c1	2.5	-21.7	7.8*	0.3	-0.5	-1.3
COc1ccc(C(=O)c2ccc([N+](=O)[O-])cc2)cc1S(N)(=O)=O	9.8	-2.7	-0.2	0.1	.	.
COc1cc(/C=N/Nc2nnc(C(C)(C)C)c(=O)n2N)ccc1O	12.2	7.8	-0.9	0.0	.	.
O=C(CC1C(=O)NCCN1C1Cc2ccccc2C1)NCCc1cccs1 (stereo not drawn)	-9.9	3.5	2.4	-0.1	.	.
COc1ccc2nc(N3CCC(NCc4ccc(F)cc4)CC3)nc(C)c2c1	7.0	-0.7	-0.4	0.8	.	.
CC(=O)N1CCSc2cc(S(=O)(=O)Nc3ccc(Cl)cc3)ccc21	1.5	3.8	5.0*	-0.1	0.2	2.2
CCNc1nc(OC(C(F)(F)F)C(F)(F)F)nc(N2CCCCC2)n1	-9.2	3.1	6.0*	-0.2	2.0	13.1
SMILES	MITF primary	TEAD-YAP block	GPR151 activ	FBW7 act	GPR151 confirm	GPR119 counter
COc1ccc(CNC(=O)c2sc3cnccc3c2-n2cccc2)cc1	4.5	54.9*	5.2*	-0.1	1.1	2.5
CC(C)c1ccc(NC(=O)c2cc(S(=O)(=O)N3CCc4ccccc43)ccc2F)cc1	0.2	-10.7	7.4*	0.1	-1.1	-11.0
Cc1ccc(-c2nc3ccccc3c(=O)n2NC(=O)c2ccco2)cc1C	-12.3	-1.4	5.4*	0.0	0.4	5.3
COc1cc(OC)cc(C(=O)NC(C(=O)NCCc2ccccn2)C(C)C)c1 (stereo not drawn)	2.6	-0.6	-2.2	-0.1	.	.
Cc1ccc(CN2C(=O)CSc3ccc(NC(=O)Nc4nc(C)cc(C)n4)cc32)cc1	2.6	-14.8	7.4*	0.0	-0.1	-0.6
O=C(c1cccc(S(=O)(=O)N2CCCC2)c1)c1nnc(-c2ccncc2)o1	4.5	-0.8	8.2*	0.0	0.0	5.5
Cc1ccc(Nc2c(N)c(=O)oc3ccccc23)cc1	8.1	-10.4	17.4*	0.1	-0.1	-4.8
O=C(Cc1ccc([N+](=O)[O-])cc1)Nc1ccc(I)cc1	1.4	-32.9	0.6	-0.1	.	.
COCCNC(=O)c1ccc(OC)cc1	-1.3	-2.4	4.9*	0.6	1.8	0.8
CC(=O)Nc1ccc(-n2c(/C=C\c3ccccc3F)nc3ccccc3c2=O)cc1	-15.9	2.9	-0.1	0.3	.	.
COC(=O)c1ccc(/C=N/Nc2ccccc2[N+](=O)[O-])cc1	-2.4	-28.7	4.9*	-0.1	-0.5	-7.2
COc1cccc(CN2CCN(Cc3cnc(SC)nc3)CC2CCO)c1 (stereo not drawn)	13.7	-2.2	-1.6	0.0	.	.
C=CCOc1ccc(/C=C2\C(=O)N(CCOC)C(C)=C2C(=O)OCC)cc1OC	10.2	-4.4	-1.4	0.3	.	.
CCc1c(C#N)c(N)nc(SCC(=O)c2cc3ccccc3oc2=O)c1C#N	1.1	-0.3	9.9*	-0.1	-0.4	15.4
COc1ccccc1N(CC(=O)NC(C(C)C)C(C)C)S(C)(=O)=O	-7.7	-2.7	-0.1	-0.1	.	.
CCCc1cc(C(=O)Nc2sc(C)c(CC)c2C(N)=O)cs1	22.8	-28.3	9.1*	0.9	0.2	5.3
CCOC(=O)C1=C(C)N=c2s/c(=C\c3ccc(C(C)C)cc3)c(=O)n2C1c1ccc(C(C)C)cc1 (stereo not drawn)	5.3	10.0	0.1	0.0	.	.
CCC(=O)OCCN1C(=O)c2cccc3c(N4CCOCC4)ccc(c23)C1=O	-12.2	-3.5	-1.3	0.1	.	.
O=C(CCn1c(=S)[nH]c2ccsc2c1=O)N1CCN(c2ccccc2)CC1	-5.9	1.8	-0.3	0.1	.	.
CCOc1cc(C)c(S(=O)(=O)N2CC(C)OC(C)C2)cc1C (stereo not drawn)	12.6	-3.1	0.5	0.0	.	.
